Laboratory results from PubChem BioAssay (NCI).
This is part of a sample that, as a whole, favours compounds with a hit. Of some 79,000 tested, about 15% had one in any assay. Rule as the data show it: active = growth inhibition above about 70%; inactive = the rest.

Experiments:
[1] = NCI Yeast Anticancer Drug Screen. Data for the rad50 strain (AID 155);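 also: 0% = growth of vehicle-only cultures of the same strain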; conditions: S. cerevisiae rad50 strain growth inhibition; at 50.0 µM; active compounds read high
Method in brief: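 A DNA repair-deficient yeast mutant serves as the test organism; compound-induced growth inhibition is calculated against vehicle-treated cells.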

[2] = NCI Yeast Anticancer Drug Screen. Data for the mec2-1 strain (AID 157); conditions: S. cerevisiae mec2-1 strain, at 50.0 µM, active compounds read high
Method in brief: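 Using mec2-1 yeast: add compound, measure growth, express inhibition versus vehicle-treated cultures.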

[3] = NCI Yeast Anticancer Drug Screen. Data for the sgs1 mgt1 strain (AID 161);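 also: 0% = growth of cultures given vehicle only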; conditions: S. cerevisiae sgs1 mgt1 strain, at 50.0 µM, active compounds read high
Method in brief: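 Percent growth inhibition was derived by comparing compound-exposed mutant yeast with vehicle-exposed cultures. The strain carries alterations in DNA damage repair.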

[4] = NCI Yeast Anticancer Drug Screen. Data for the cln2 rad14 strain (AID 165);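 also: 0% = growth equal to vehicle treated cultures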; conditions: S. cerevisiae cln2 rad14 strain, at 50.0 µM, active compounds read high
Method in brief: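 Yeast strain cln2 rad14, bearing defects in cell cycle control and DNA repair, serves as the test system; values reflect growth inhibition compared with vehicle.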

[5] = NCI Yeast Anticancer Drug Screen. Data for the bub3 strain (AID 167); conditions: S. cerevisiae bub3 mutant strain, at 50.0 µM, active compounds read high
Method in brief: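 Inhibition values come from growth of compound-treated mutant yeast normalised to vehicle-treated controls.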

[6] = NCI Yeast Anticancer Drug Screen. Data for the mlh1 rad18 strain (AID 175); conditions: S. cerevisiae mlh1 rad18 strain growth inhibition; at 50.0 µM; active compounds read high
Method in brief: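 Steps: expose repair-defective yeast to compound; measure growth; express inhibition against vehicle-treated controls.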

Measured: growth inhibition

OCC(O)C(OC1OC(CO)C(O)C(O)C1O)c1nn(-c2ccc(F)cc2)c2nc3cc(Cl)c(Cl)cc3cc12 (configuration not stated)
inactive: [1] 13.6% | [2] -10.1% | [3] -26.8% | [4] 29.9% | [5] 6.45% | [6] -1.55%

COc1ccc(C(=O)C(C)(c2nc3n(c2O)C(=N)N=N3)c2nc3n(c2O)C(=N)N=N3)cc1 (configuration not stated)
inactive: [1] -8.8% | [2] 4.45% | [3] 0.75% | [4] -8.85% | [5] 5.8% | [6] -7.95%

O=C(/C=C\c1ccc(Cl)cc1)OCCCCOC(=O)/C=C/c1ccc(Cl)cc1
inactive: [1] 27.1% | [2] 3.15% | [3] -4.45% | [4] 9.5% | [5] 2.9% | [6] 5.25%

Cc1ccc[nH]c1=O
inactive: [1] -9.9% | [2] -15.1% | [3] -0.6% | [4] -8.05% | [5] -8.45% | [6] 2.4%

COCC(=O)c1ccc(C#N)cc1
inactive: [1] 4.35% | [2] -20.2% | [3] -7.25% | [4] -39% | [5] 4.45% | [6] 2.2%

COC(=O)c1cccc(Cl)n1
inactive: [1] 4.7% | [2] -16.8% | [3] -6.95% | [4] 1.05% | [5] 10.4% | [6] 7.85%

c1ccc2c3nnc(c2c1)SCCSCCCSCCS3
inactive: [1] -24.4% | [2] -31.4% | [3] -2.2% | [4] -5.25% | [5] 8.65% | [6] -30.4%

CCSC1(SCC)C(=O)OC2=C(CCCCC2)C1N(C)c1ccccc1 (configuration not stated)
inactive: [1] -15.2% | [2] -12.7% | [3] -14.4% | [4] -22.6% | [5] 1.1% | [6] -12.7%

C1=CCC(C(Nc2nncs2)Nc2nncs2)CC1 (configuration not stated)
inactive: [1] 6.25% | [2] 3.95% | [3] 19.6% | [4] 7.05% | [5] -24.9% | [6] 9.25%

N#CCCN(CCC#N)c1ccc(/C=C2\N=C(c3cc([N+](=O)[O-])ccc3Cl)OC2=O)cc1
inactive: [1] -8.15% | [2] 13.9% | [3] -16.4% | [4] 25% | [5] 4.85% | [6] -7.15%

COc1cc(OC)c([N+](=O)[O-])cc1/C=C/C(=O)O
inactive: [1] -5.25% | [2] -3.35% | [3] 8% | [4] 6.15% | [5] 9.95% | [6] 4.05%

O=C(O)C1[N-]CCNC1C(=O)O.[O]=[V][OH] (configuration not stated)
inactive: [1] -10.7% | [2] -2.4% | [3] -4.6% | [4] -16.9% | [5] -2.25% | [6] -5.05%

N#CC(C#N)=CN1CCCCC1
inactive: [1] -16.2% | [2] -4.65% | [3] -12.1% | [4] 17.6% | [5] -6.35% | [6] -17.8%

COc1ccc(NC(=O)CCCC(=O)CC(=O)c2ccc(Cl)cc2)c(OC)c1
inactive: [1] 32.6% | [2] 13.2% | [3] -0.95% | [4] -20% | [5] -1.95% | [6] 18.1%

c1cc(Nc2ccncc2)ccn1
inactive: [1] 23.6% | [2] -13% | [3] -1.9% | [4] 6.2% | [5] 0.15% | [6] 19.9%

COc1cc(C(=O)C(O)c2cc(OC)c(OC)c(OC)c2)cc(OC)c1OC (configuration not stated)
inactive: [1] 18% | [2] 11.2% | [3] 11.1% | [4] -13% | [5] 2.95% | [6] 28.3%

N#CCCC1(CCC#N)CCCCCCCCC(CCC#N)(CCC#N)C(=O)C1=O
inactive: [1] -8.7% | [2] -7.2% | [3] -5.15% | [4] 6.65% | [5] 2.4% | [6] 14.7%

COc1ccc2c(c1)C(=O)CC(C(N)=O)C2 (configuration not stated)
inactive: [1] 20.6% | [2] 2.85% | [3] -29.9% | [4] 3.6% | [5] -13.7% | [6] -32%

O/N=C1/C(=C/c2ccc(Br)cc2)CCCC1C(NO)c1ccc(Br)cc1 (configuration not stated)
inactive: [1] 0.9% | [2] -9.8% | [3] -27.4% | [4] 24.2% | [5] 0.45% | [6] -12.9%

CC1=C(C)C2C3C(=O)NC(=O)C3C1C1C3C(=O)NC(=O)C3C21 (configuration not stated)
inactive: [1] -21.8% | [2] -7.75% | [3] 7.3% | [4] -12.8% | [5] 10.1% | [6] 17.1%

CCCCCC(=O)c1ccccc1
inactive: [1] -27.9% | [2] -16.5% | [3] -19.3% | [4] -23.9% | [5] -8.8% | [6] -6.1%

N#C/C(N)=C(/C#N)N=Cc1ccccc1
inactive: [1] 15.9% | [2] 21.3% | [3] 8.4% | [4] -64.4% | [5] 7.2% | [6] 18.9%

CC(NC(=O)OCC[P+](c1ccccc1)(c1ccccc1)c1ccccc1)C(=O)O (configuration not stated)
inactive: [1] -14.2% | [2] -4.35% | [3] -11.6% | [4] 3.45% | [5] -27.1% | [6] -55.2%

O=C1CCCS(=O)(=O)CCC1
inactive: [1] 7.4% | [2] 11.5% | [3] -8.2% | [4] -3.5% | [5] 0.9% | [6] 54.1%

COc1cc(C(=O)c2cocc2C(=O)c2ccc3c(c2)OCO3)cc(OC)c1OC
inactive: [1] -17.2% | [2] -33.3% | [3] -10.3% | [4] -18.4% | [5] -25.6% | [6] -14.8%

Cc1ccc(S(=O)(=O)N(CCCc2c(Cl)nc(N)nc2Cc2ccccc2)c2ccccc2)cc1
inactive: [1] -9.75% | [2] -16.5% | [3] -17.2% | [4] -73.8% | [5] -0.8% | [6] -4.65%

COc1ccc(/C=C2\SC(c3ccc(OC)cc3)N(NC(=O)Cc3ccccc3)C2=O)cc1 (configuration not stated)
inactive: [1] -14.2% | [2] -34.8% | [3] -6.9% | [4] -63.2% | [5] 1.1% | [6] 1.15%

CC(=O)[CH-]C(=O)c1ccccc1.CC(=O)[CH-]C(=O)c1ccccc1.CC[O-].O=C1C=C([O-])C(=O)c2ccccc21.[Ti+4]
inactive: [1] 25.4% | [2] 60.5% | [3] 63.5% | [4] 61.1% | [5] 59.9% | [6] 56.9%

O=C(N/N=C/C=C/c1ccccc1)c1ccccc1O
inactive: [1] -1.8% | [2] 43% | [3] 56.2% | [4] -31.7% | [5] 43.4% | [6] 29.6%

O=C(NCCO)Nc1ccc2c(c1)OCCOCCOCCOCCO2
inactive: [1] -0.95% | [2] 4.8% | [3] -2.65% | [4] 14.1% | [5] 1.75% | [6] 5.9%

CCN(CC)C(=O)C1CCNCC1
inactive: [1] -12.3% | [2] -14.4% | [3] -2% | [4] -27.2% | [5] 9.85% | [6] -7.75%

NS(=O)(=O)c1ccc(NCc2cnc3ccccc3c2)cc1
inactive: [1] -4.65% | [2] -22.3% | [3] 12% | [4] -5.25% | [5] 4.1% | [6] 27.4%

Cc1cc2c(C(C)C)c(O)c(O)c(C=Nc3ccc(N=Nc4ccccc4)cc3)c2c(O)c1-c1c(C)cc2c(C(C)C)c(O)c(O)c(C=Nc3ccc(N=Nc4ccccc4)cc3)c2c1O
inactive: [1] -4.7% | [2] 0.4% | [3] -6.3% | [4] -21.8% | [5] -3.35% | [6] -4.65%

CC12CCC(=O)OC1(C)OC(=O)CC2 (configuration not stated)
inactive: [1] 10.4% | [2] 17.1% | [3] 2.85% | [4] -5.75% | [5] 7.7% | [6] -7.7%

[N-]=[N+]=NC1CC(n2cc(Cc3ccccc3)c(N)nc2=O)OC1CO (configuration not stated)
inactive: [1] -0.1% | [2] -10.6% | [3] 11.4% | [4] 2.95% | [5] 2.9% | [6] -7.05%

O=C1NCCc2c1sc1ccccc21
inactive: [1] -9.95% | [2] 2.45% | [3] -0.95% | [4] 1.5% | [5] -1.05% | [6] -6.9%

Cc1ccc(NC(=O)/C=C2\CONC(c3ccccc3)=N2)cc1
inactive: [1] -10.1% | [2] -5.7% | [3] -8.3% | [4] -15.2% | [5] -6.9% | [6] 1.75%
